Screens deposited in PubChem BioAssay by National Center for Advancing Translational Sciences (NCATS).
Shown are actives, neighbours in structure and some others; about 19% of the full set was active somewhere.
SW480 rereplic: DNA re-replication induction in SW480 cells; SW480 DNA re-replication, Hoechst DNA content imaging, 48 h; Potency, µM (titrated, usually from 46.1 µM), for the others: at the highest dose re-replication activation, usual class: activators; 340,000 tested, 1.8% active; further: potency means the concentration at half of the fitted maximal effect; % of control where 0% means no effect; nearly all actives have a fitted effect of over 55% in size
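Per well, 250 cells were exposed to pinned compound for 48 hr. Nuclear DNA was visualised with Hoechst (40 min, 37 C) and total object intensity recorded by fluorescence scanning.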
Chronic BCR inh: chronic active BCR signaling inhibition; ABC-DLBCL IkBa-CBG/CBR reporter, luminescence ratio, 4 h; Potency, µM (highest dose often 46.1 µM), for the others: at the top dose activity change, negative = inhibition, hits mostly inhibitors; 340,000 tested, 0.05% active; AID 493014; active means well fitted inhibition curve with a large enough effect in the signal ratio, with a control signal flat, not every such curve was filed as active; inconclusive means small, poorly fitted or top-dose-only effect, or effect the other way, or a change in a side signal; the % refers to the signal ratio;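 further: potency means the concentration at half of the fitted maximal effect; plate controls were basal doxycycline-induced cells for no effect and cells given 10 µM MG132 for full effect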
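TMD8 ABC-DLBCL cells carrying doxycycline-inducible green luciferase fused to IkappaBalpha plus unfused red luciferase were exposed to compounds (up to 46 uM) for 4 hrs at 37C. Activity came from the overlap-corrected green/red luminescence ratio.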
IL-1B inflam inh: blocks inflammasome-driven IL-1 beta release | 360,000 tested, 4.7% active | AID 743279 | THP-1 LPS/ATP IL-1B secretion, AlphaLISA, 16 h; active compounds read low | activity change, % at 57.5 µM; in the data active means activity change below about -50%; inconclusive means mostly about -30% to -49%; further: on the % scale 0 is the no-effect control and ±100 the full control effect
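THP-1 cells pretreated 1 hr with compounds (up to 57.5 uM final), then stimulated with LPS (250 ng/mL final) plus ATP (1.25 mM final); secreted IL-1B measured by AlphaLISA after 16 hr, decreased signal indicating inhibition.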
MCF10A rereplic: induces DNA re-replication in MCF 10a normal breast cells; MCF 10A DNA re-replication, Hoechst nuclear intensity, 48 h; Potency, µM (titrated, usually from 46.1 µM), for inactives: top-dose activity, positive = re-replication, most hits filed as activators; 350,000 tested, 2.9% active; AID 624296; further: potency means the concentration at half of the fitted maximal effect; % of control where 0% means no effect; nearly all actives have a fitted effect of over 50% in size
TDP1 cell CPT: growth inhibition of DT40 Tdp1-/-;hTDP1 cells with camptothecin (screen for TDP1 inhibitors) | chicken DT40 Tdp1-/-;hTDP1 cells + 20 nM CPT, ATP luminescence, 48 h | Potency, µM (highest dose often 46.2 µM), for the others: top-dose activity change, negative = growth inhibition, usual class: inhibitors | 420,000 tested, 12% active; further: potency means the concentration at half of the fitted maximal effect; on the % scale 0 is the no-effect control and ±100 the full control effect; nearly all actives have a fitted effect of over 55% in size
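Chicken DT40 Tdp1-/- cells stably complemented with human TDP1 were seeded at 400 cells/well in medium containing 20 nM camptothecin, exposed to pin-transferred compounds, and grown at 37 °C for at least 48 hr. Viability was read as ATP luminescence.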
TDP1 cell noCPT: qHTS for Inhibitors of human tyrosyl-DNA phosphodiesterase 1 (TDP1): qHTS in cells in absence of CPT; DT40 Tdp1-/- hTDP1 cells, no CPT, ATP luminescence, 48 h; Potency, µM (titrated, usually from 46.2 µM), for the others: top-dose activity change, negative = growth inhibition, most hits filed as inhibitors; 420,000 tested, 15% active; AID 686978, 2013; further: potency means the concentration at half of the fitted maximal effect; on the % scale 0 is the no-effect control and ±100 the full control effect; nearly all actives have a fitted effect of over 55% in size
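Chicken DT40 Tdp1-/- cells stably complemented with human TDP1 were seeded at 400 cells/well with DMSO in place of 20 nM camptothecin. After compound pinning, cells grew at least 48 hr at 37 °C; viability read by CellTiter-Glo luminescence.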
* hit, by the source's call; i = inactive; ? = inconclusive; · = no result shown; [ ] = remark or other dose. Unless noted, the call rests on the fitted dose curve; in most records, active means well fitted curve in the direction sought with a large enough effect; inconclusive means small, poorly fitted or top-dose-only effect, or another doubt; inactive means no such curve, though single readings can be large; an effect the other way counts as inactive or inconclusive.

SMILES | SW480 rereplic | Chronic BCR inh | IL-1B inflam inh | MCF10A rereplic | TDP1 cell CPT | TDP1 cell noCPT
N#Cc1c(-c2ccccc2)cc(-c2ccc3c(c2)OCO3)[nH]c1=O | 18µM* | 8% | 10 | ? | 0% | -11%
CC(=O)N1CCN(C(=O)c2cc(S(=O)(=O)N3CCN(c4ccccc4)CC3)ccc2Cl)CC1 | -1% | 6% | 23 | -1% | ? | 10µM*
CC(C)=C[C@@H]1C[C@H](C)[C@H]2CC[C@H](C)c3c(O)c(O)c(C)c1c32 | 14% | 2% | -8 | ? | 21µM* | ?
O=c1[nH]c2cc3c(cc2cc1CN(CCCO)Cc1nnnn1Cc1ccc(F)cc1)OCO3 | -1% | -9% | -8 | 1% | ? | 12µM*
CN(C(=O)CN1C(=O)/C(=C/c2ccccc2F)SC1=S)C1CCS(=O)(=O)C1 (configuration not stated) | 4% | ? | -1 | -1% | 18µM* | ?
Cc1nc2ccccc2c(=O)n1-c1ccc(NC(=O)C(F)(F)F)cc1 | · | -24% | · | · | -21% | -18%
COC(=O)C1=C(C)N(Cc2ccccc2)C(=NCC(C)C)N[C@H]1c1ccccc1 | -5% | ? | ? | ? | 4.1µM* | 4.1µM*
Cc1cc(NC(=O)CSc2c3c(nc4ccccc24)CCC3)no1 | 19% | ? | -7 | ? | ? | ?
COc1ccc(OC)c2c1sc(=NC(=O)c1cccc(N3C(=O)CCC3=O)c1)n2C | -7% | ? | 21 | 1% | -10% | ?
Cc1cccc(OCCCOc2cccc3cccnc23)c1C | ? | 3% | -7 | 23µM* | ? | 18µM*
O=C(COC(=O)c1ccccc1SCC(=O)N1CCCC1)NCc1ccc(F)cc1 | · | · | -11 | · | -3% | -24%
C(=N\Nc1ccc2nncn2n1)/c1ccco1 | -7% | 8% | 35 | 9% | 10% | 3%
COc1cccc(/C=N/NC(=O)c2cccc(N3CCCC3=O)c2)c1 | -13% | ? | -9 | -5% | -9% | -11%
O=C(c1ccc(-c2ccccc2)cc1)C1CCCN(Cc2ccncc2)C1 (configuration not stated) | 17% | ? | -86* | ? | 16µM* | ?
NC(=O)CSc1cn(Cc2cccc(F)c2)c2ccccc12 | 10% | -1% | -8 | 0% | 13µM* | ?
OCC[C@@H]1C[C@H](O)[C@@H](O)[C@]2(Cc3ccccc3CO2)O1 | 3% | 1% | 9 | -2% | -14% | -11%
COc1ccc(NC(=O)CC2C(=O)N(C)C(=S)N2Cc2cccs2)cc1 (configuration not stated) | -5% | -3% | -8 | -1% | 12% | -24%
Cc1cccc2cc(C#N)c(NCCNC(=O)COc3ccccc3)nc12 | 8% | 8% | -4 | ? | ? | ?
O=c1c(Cl)cc(Cl)nn1-c1ccccc1 | ? | ? | -100* | 5.8µM* | 2.1µM* | 1.5µM*
CC(C)Cn1cnc2c(SCc3ccccc3)nc(N)nc21 | -1% | · | -50* | 13% | -4% | ?
CCn1nc(NS(=O)(=O)c2ccc([N+](=O)[O-])cc2)c2cc3ccccc3nc21 | -15% | 6% | 22 | ? | -18% | 10%
CSc1c(CN2CCN(C)CC2)c2ccccc2n1C | -63% | · | 16 | ? | 0% | -21%
COC(=O)c1ccc(/C=C/c2c(-c3ccsc3)sc3ccccc23)cc1 | 4.1µM* | 11% | -20 | 16µM* | ? | ?
Cc1ccc(S(=O)(=O)N2CCN(C(=O)CCC(=O)NCc3ccc(F)cc3)CC2)cc1 | 2% | -1% | 26 | -1% | -19% | -15%
CCN(CC)S(=O)(=O)c1ccc(N2CCOCC2)c(NC(=O)CC(C)(C)C)c1 | -9% | -7% | 15 | 9% | -8% | 13%
CC(C)C(=O)N1CCN(S(=O)(=O)c2ccc3ccccc3c2)CC1 | 2.9µM* | -1% | -2 | 1% | -20% | ?
